From PubChem
Compounds with a hit are over-represented: about 8% of the library has one in this group of screens.
Cav32 inh: human Cav3.2 channel inhibition, primary screen. O95180. Cav3.2-expressing cells, Fluo-4 calcium fluorescence FDSS; hits give low values. B-score at 10 µM. hit rate 4% among 100,000. AID 449739;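 active = single-dose well whose peak fluorescence ratio is a statistical outlier from its plate by either plate-standardised score or position-corrected B-score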
Target sequence (O95180 whole entry, looked up): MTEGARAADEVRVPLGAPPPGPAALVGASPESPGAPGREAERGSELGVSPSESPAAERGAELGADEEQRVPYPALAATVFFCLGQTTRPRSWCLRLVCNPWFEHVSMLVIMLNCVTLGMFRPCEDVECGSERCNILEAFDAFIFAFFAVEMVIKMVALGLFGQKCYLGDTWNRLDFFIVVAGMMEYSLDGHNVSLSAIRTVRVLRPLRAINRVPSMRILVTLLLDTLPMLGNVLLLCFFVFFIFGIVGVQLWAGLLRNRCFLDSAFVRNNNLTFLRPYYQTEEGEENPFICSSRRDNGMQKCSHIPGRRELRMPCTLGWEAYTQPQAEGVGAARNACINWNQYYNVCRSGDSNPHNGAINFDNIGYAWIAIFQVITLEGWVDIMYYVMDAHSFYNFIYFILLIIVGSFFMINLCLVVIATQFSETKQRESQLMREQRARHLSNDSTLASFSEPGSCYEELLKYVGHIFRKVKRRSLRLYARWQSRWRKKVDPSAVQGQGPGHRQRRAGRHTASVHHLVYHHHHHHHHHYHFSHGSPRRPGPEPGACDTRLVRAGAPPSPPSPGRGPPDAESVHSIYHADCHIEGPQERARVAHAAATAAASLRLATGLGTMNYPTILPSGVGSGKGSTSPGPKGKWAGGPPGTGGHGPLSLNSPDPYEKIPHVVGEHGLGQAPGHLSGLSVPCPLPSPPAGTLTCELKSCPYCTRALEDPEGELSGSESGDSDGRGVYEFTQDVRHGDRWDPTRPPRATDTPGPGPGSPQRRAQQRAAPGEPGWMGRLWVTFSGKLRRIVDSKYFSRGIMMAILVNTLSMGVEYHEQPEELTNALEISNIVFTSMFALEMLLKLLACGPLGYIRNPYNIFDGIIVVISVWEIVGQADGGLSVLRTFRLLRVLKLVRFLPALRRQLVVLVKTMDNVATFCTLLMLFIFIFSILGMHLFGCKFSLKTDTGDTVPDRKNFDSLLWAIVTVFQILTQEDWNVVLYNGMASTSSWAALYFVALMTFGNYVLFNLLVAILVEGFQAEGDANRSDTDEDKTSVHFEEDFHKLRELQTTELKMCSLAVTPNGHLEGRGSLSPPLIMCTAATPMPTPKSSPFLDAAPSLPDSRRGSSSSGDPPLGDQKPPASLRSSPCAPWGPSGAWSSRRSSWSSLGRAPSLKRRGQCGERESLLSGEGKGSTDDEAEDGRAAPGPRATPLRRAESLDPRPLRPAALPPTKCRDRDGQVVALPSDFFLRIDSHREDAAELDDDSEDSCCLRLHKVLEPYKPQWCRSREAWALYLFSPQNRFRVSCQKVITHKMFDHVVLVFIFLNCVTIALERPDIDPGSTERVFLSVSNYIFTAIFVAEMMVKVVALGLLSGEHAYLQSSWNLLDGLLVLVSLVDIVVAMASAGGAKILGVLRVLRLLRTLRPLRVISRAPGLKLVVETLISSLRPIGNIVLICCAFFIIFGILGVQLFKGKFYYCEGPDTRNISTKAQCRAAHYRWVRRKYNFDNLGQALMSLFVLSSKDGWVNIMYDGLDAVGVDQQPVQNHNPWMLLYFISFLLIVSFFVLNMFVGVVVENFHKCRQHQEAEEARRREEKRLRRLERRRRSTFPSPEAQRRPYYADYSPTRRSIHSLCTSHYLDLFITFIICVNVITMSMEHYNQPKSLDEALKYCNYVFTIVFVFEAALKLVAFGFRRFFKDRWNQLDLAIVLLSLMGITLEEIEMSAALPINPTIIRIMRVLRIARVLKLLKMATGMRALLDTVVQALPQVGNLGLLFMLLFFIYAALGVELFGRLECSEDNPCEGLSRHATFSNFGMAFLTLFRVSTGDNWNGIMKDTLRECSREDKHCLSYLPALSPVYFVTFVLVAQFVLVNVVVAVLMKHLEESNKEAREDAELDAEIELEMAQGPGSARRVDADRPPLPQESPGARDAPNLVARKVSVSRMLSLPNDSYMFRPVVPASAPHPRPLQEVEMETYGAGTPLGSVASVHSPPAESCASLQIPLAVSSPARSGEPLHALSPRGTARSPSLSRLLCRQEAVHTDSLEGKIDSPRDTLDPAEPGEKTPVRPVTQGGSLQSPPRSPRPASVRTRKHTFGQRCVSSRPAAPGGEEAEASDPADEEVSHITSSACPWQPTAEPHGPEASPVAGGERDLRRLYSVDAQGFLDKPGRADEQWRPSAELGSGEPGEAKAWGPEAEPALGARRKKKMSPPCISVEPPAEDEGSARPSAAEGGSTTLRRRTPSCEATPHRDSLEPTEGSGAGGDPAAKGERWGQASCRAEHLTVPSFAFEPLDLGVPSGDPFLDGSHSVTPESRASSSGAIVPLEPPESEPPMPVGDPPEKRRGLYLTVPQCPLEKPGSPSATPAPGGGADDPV
PTK2B oligo ant: antagonists of human Pyk2 oligomerization; Q14289; Q293 cells, Pyk2 FERM NanoBiT luminescence; hits give low values; z-score (the deposit names both 25 µM and 10 µM); hit rate 0.83% among 99,000; AID 1347419;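 active = Z-score of -3 or lower, scaled per plate to the spread of control and sample wells; inactive = z-score above -3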;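 note: negative z-score means lost luminescence so less FERM oligomerization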
PostGolgi ctrl: growth of the yeast control strain, post-Golgi counter-screen; efflux-deficient yeast background strain, growth absorbance A615, 16 h; inhibition, % at 10 µM; hit rate 5% among 98,000; AID 738
PostGolgi yeast: growth inhibition of a yeast mutant, post-Golgi transport screen; post-Golgi transport phenotypic cell assay; inhibition, % at 10 µM; hit rate 0.9% among 98,000;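 note: yeast cells grown in 1536-well plates; yeast grown about 18 h at 30C before absorbance read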
Numbers without * were called inactive; / = not tested or not shown. Cut-off read from the data, not from the text of the source, unless noted: active = inhibition above about 30%; inactive = the rest.

SMILES	Cav32 inh	PTK2B oligo ant	PostGolgi ctrl	PostGolgi yeast
COc1ccccc1OCc1nc(Cc2ccc(Cl)cc2)no1	-5.2*	-0.26	6	0
Cc1cc(C)c2ccc(C(=O)O)nc2c1O	-1.3	0.48	4	-5
Cn1c(=O)c2[nH]c(N3CCOCC3)nc2n(-c2ccccc2)c1=O	0.22	0.58	-6	-1
CCOc1ncccc1C(=O)OCC(=O)c1cc(C)n(Cc2ccco2)c1C	-4.9*	0.63	8	-2
CCC(C)c1ccc(OCCCCN2CCOCC2)cc1 (stereo not given)	-0.11	0.01	23	70*
CCOC(=O)c1c(C)[nH]c(C(=O)CN2C(=O)NC(C)(c3ccc4ccccc4c3)C2=O)c1C (stereo not given)	-0.078	0.09	24	-5
CN1CCCC(OC(=O)CCCC(=O)OC2CCCN(C)C2)C1 (stereo not given)	-0.48	0.06	-6	-2
Fc1ccccc1Nc1nc2ccccc2n2nnnc12	-0.81	/	51*	3
O=C(Nc1cc2c(cc1Br)OCCO2)c1ccco1	0.53	-0.64	/	/
CCn1c(SCCOc2ccc(Cl)cc2)nnc1-c1cccs1	-5.2*	-2.2	27	1
O=C(CNC(=O)/C(=C\c1ccc(F)cc1)NC(=O)c1ccccc1)OCc1ccccc1	0.99	-0.58	3	5
O=C(Cc1cccs1)NCc1ccc2c(c1)OCO2	0.024	0.31	1	-2
c1ccc(CCSc2nccn2-c2ccccc2)cc1	-3.3	-1.1	2	-3
COc1ccc(N(CC(=O)Nc2cccc(SC)c2)S(C)(=O)=O)cc1	-4.8*	-0.93	7	0
CCOC(=O)c1c(C)n(OCc2ccccc2)c2ccc3c(no[n+]3[O-])c12	-4	-0.38	-2	1
COc1ccc(C(=O)NCC(c2cccnc2)N2CCN(c3ccccc3)CC2)cc1OC (stereo not given)	-0.19	/	0	-4
Cc1cc(C)n2nc(/C(C#N)=C/c3ccccc3)c(C#N)c2n1	/	-0.84	6	0
CC1(C)NC(=O)N(CCOCCOc2c(Cl)cc(Cl)cc2Cl)C1=O	0.1	-0.11	4	-5
CCOC(=O)c1cnc(SCc2ccccc2)nc1N	-0.44	-2.4	24	3
CC1(C)C(CO)=CC(=O)C2=C1SCC(=O)N2	0.29	/	/	/
CC(C)Cn1c(SCC(=O)c2ccc(Cl)s2)nnc1-c1ccco1	-5.6*	1.2	15	2
CC(C)(C)c1ccc(-c2nnc(SCCC#N)n2C2CCCC2)cc1	-4.4*	-0.64	48*	0
CCc1cc(C(=O)NNC(=S)NCC2CCCO2)cs1 (stereo not given)	0.42	0.48	30*	-12
CCCn1nnnc1NC(=O)CSc1ccc(Cl)cc1	0.032	1.6	3	1
CCOCCCNC(=O)C(c1ccc(Cl)cc1)N1CCN(C(=O)c2ccco2)CC1 (stereo not given)	0.25	0.38	-6	-3
SMILES	Cav32 inh	PTK2B oligo ant	PostGolgi ctrl	PostGolgi yeast
COc1cc(NC(=O)CN2CCN(c3ccccc3F)CC2)cc(OC)c1	/	-0.55	3	2
COC(=O)C1=C(C(=O)OC)[C@@H]2N(C)c3ccc(OC)cc3[C@@]23C[C@@H](C(=O)OC)N(S(=O)(=O)c2ccc(OC)cc2)C3=N1	-0.64	/	/	/
Cc1cccc(-c2cc3nc4c(c(NCc5ccco5)n3n2)CCCC4)c1	-3.1	0.19	42*	3
COc1ccc(OC)c(NC(=O)C2CCN(c3nc(C)cc(C)n3)CC2)c1	-0.57	-0.34	37*	1
CCOC(=O)C1=C(COc2ccc(F)cc2Cl)NC(=O)NC1c1cc(C)ccc1C (stereo not given)	-0.36	-1	30*	1
Cc1ccc(CCC2C3=C(CCCC3=O)OC3=C2C(=O)CCC3)cc1	-2.3	-1	7	-1
Cc1ccc(C(=O)Nc2nc(=O)n(C(=O)c3ccccc3Cl)s2)cc1	-6.1*	-0.4	18	-12
COC(=O)c1ccc(CSc2ccc3nnc(-c4cccc(F)c4)n3n2)o1	1.2	/	41*	-5
CCCn1nnc(NC(=O)c2cccc(Cl)c2)n1	0.71	-0.44	8	-2
COc1ccccc1N1CCN(C(=O)Cc2cccs2)CC1	0.55	1.1	38*	-1
COC(=O)C1CN(S(=O)(=O)c2ccccc2)CCN1S(=O)(=O)c1ccccc1 (stereo not given)	0.011	-2.6	7	-1
S=C(NCCSCc1c(Cl)cccc1Cl)Nc1ccccc1	-5.8*	-1.6	9	-5
O=C(NCCCN1CCCC1=O)c1cccc(C(F)(F)F)c1	1.6	-0.46	35*	-5
COc1cccc(NC(=O)CN(c2cccc(C(F)(F)F)c2)S(C)(=O)=O)c1	/	-0.32	8	1
O=c1[nH]c(CSc2nnc(COc3ccccc3)n2-c2ccccc2)nc2ccccc12	-3.9*	-0.17	25	-3
CSc1nnc(Nc2ccccc2C)s1	0.49	0.19	8	-6
Cc1cc(C)c2c(=O)[nH]c(=O)n(Cc3ccccc3)c2n1	-0.16	-0.97	43*	8
Cc1ccccc1N(CC(=O)N/N=C/c1cc(C)n(-c2ccccc2C)c1C)S(C)(=O)=O	-9.8*	-0.45	7	-1
CC(C)Oc1ccc(C(CC(=O)O)NC(=O)c2cccs2)cc1 (stereo not given)	0.53	2	3	-10
CCOC(=O)C1CCN(C(=O)Cn2cc3c(n2)CCC(C)C3)CC1 (stereo not given)	0.19	/	4	-10
O=C(NCc1ccccc1)C1C2C=CC3(CN(Cc4cccnc4)C(=O)C13)O2 (stereo not given)	0.013	0.22	4	6
O=S(=O)(NC1CCCCC1)c1cccc(-c2nnc(-c3ccccc3)o2)c1	-1.2	0.27	31*	17
O=C1CC(SCCc2nc3ccccc3[nH]2)C(=O)N1c1ccc(Cl)cc1 (stereo not given)	-6.5*	0.02	2	2
N/C(=N\S(=O)(=O)c1ccc(Cl)s1)c1ccccc1	-5.8*	1.2	1	21
O=S(=O)(NCc1ccc2c(c1)OCO2)c1cccc2cccnc12	-1.6	-0.15	3	5
CCCCCCSC1=C(C#N)C(c2ccccc2)CC(=O)N1 (stereo not given)	-0.1	-1.1	57*	36*
COC(=O)C(C)N(C(=O)c1cccc(Cl)c1)c1c(C)cccc1C (stereo not given)	-2.4	-0.59	7	-5
COc1ccc(OC)c(S(=O)(=O)N2CCC(C(=O)Nc3cccc(C(F)(F)F)c3)CC2)c1	-9.3*	-1.6	4	1
CCCSc1nc(N2CCOCC2)c2c(c1C#N)CCCC2	-6.6*	-1.3	28	-10
CC(C)n1c(SCC(=O)c2ccc3c(c2)OCCO3)nc2c1c(=O)n(C)c(=O)n2C	-0.031	/	/	/
